Results taken from PubChem BioAssay AID1460 (National Center for Advancing Translational Sciences (NCATS), 2008).
The campaign covered roughly 270,000 compounds. About 5,800 (2.1%) were called active. Roughly 16% stayed inconclusive and do not appear here. Calls follow the shape of the dose curve; as a rule, active = well fitted inhibition curve with a large enough effect; inconclusive = small, poorly fitted or top-dose-only effect; inactive = flat fitted curve, though single readings scatter. Shown is part of a subset that was picked to be rich in actives. More than one record can exist for a structure, and the calls need not agree.

Biological target: Microtubule-associated protein tau (Homo sapiens) (UniProt P10636)
Assay: qHTS for Inhibitors of Tau Fibril Formation, Thioflavin T Binding; also: nearly all actives have a fitted effect of over 55% in size
Conditions: recombinant tau K18 P301L (four-repeat tau fragment), heparin-induced fibrillization, ThT fluorescence; series mostly up to 57.4 µM; activity, negative = inhibition: at the top concentration
From the text: NIH Molecular Libraries Probe Production Network [MLPCN]
NIH Chemical Genomics Center [NCGC]
Assay Provider: Carlo Ballatore, University of Pennsylvania
The microtubule-associated protein tau is an abundant protein in the axons of neurons that stabilizes microtubules. With its ability to modulate microtubule dynamics, tau contributes directly or indirectly, to key structural and regulatory cellular functions. Particularly important is the influence tau exerts on axonal transport, which allows signaling molecules, trophic factors and other essential cellular constituents to travel along the axons. Under pathological conditions, tau becomes sequestered into insoluble aggregates called neurofibrillary tangles. This phenomenon is believed to have pathological consequences by promoting axonal transport deficits that ultimately lead to synaptic dysfunction and neuronal loss. To identify inhibitors of tau aggregation, a heparin-induced tau fibril formation assay was used that employed a recombinantly expressed fragment of tau, K18 (Q242-E372), bearing a P301L mutation (Gustke et al. 1994; Hong et al. 1998). This assay monitors tau fibrillization by Thioflavin T (ThT) fluorescence.
Gustke, N., B. Trinczek, et al. (1994). "Domains of tau protein and interactions with microtubules." Biochemistry 33(32): 9511-22.
Hong, M., V. Zhukareva, et al. (1998).
Li, W. and V. M. Lee (2006).
von Bergen, M., S. Barghorn, et al. (2001). "Mutations of tau protein in frontotemporal dementia promote aggregation of paired helical filaments by enhancing local beta-structure." J Biol Chem 276(51): 48165-74.
NCGC Assay Protocol Summary:
For screening, 2 uL/well human K18 P301L (15 uM unlabeled and 0.24 uM Alexa 594-labeled tau, final concentrations) in reagent buffer (100 mM sodium acetate pH 7) was dispensed into black solid 1536-well plates (Grenier) using a solenoid-based dispenser. Following transfer of 23 nL compound or DMSO vehicle by a pin tool, 2 uL/well heparin (20 uM final concentration) in reagent buffer was added and the plate centrifuged 15 s at 1000 RPM. Plates were incubated 6 hr at 37 C and then 1 uL/well ThT (30 uM final concentration) was added. After a 1 hr ambient incubation, the plates were read by an Envision (Perkin Elmer) to monitor ThT fluorescence (450/8 nm excitation and 510/23 nm emission).
Keywords: NIH Roadmap, MLPCN, MLI, MLSMR, NCGC, qHTS, tau, tauopathies, Alzheimer's disease, fibril, neurodegeneration, aggregation
% is scaled to controls: 0 for no effect and ±100 for the full control effect; potency is read from the fitted curve at half-maximal effect.

Sequence of Microtubule-associated protein tau (Homo sapiens) (P10636 561-689 P618L limits assumed): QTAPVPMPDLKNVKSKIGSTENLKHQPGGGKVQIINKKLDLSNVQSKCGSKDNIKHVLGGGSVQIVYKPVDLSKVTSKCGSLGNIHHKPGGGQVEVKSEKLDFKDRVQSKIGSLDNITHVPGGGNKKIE

activity, negative = inhibition, inactive:
COc1ccc(C(=O)c2oc3ccccc3c2NC(=O)COc2cccc(C)c2)cc1 -2.19%
O=C1CN(C(=O)Nc2ccccc2C(F)(F)F)C(c2ccccc2)c2c(sc3c2CCCC3)N1 (stereo not given) -14.6%
CC(=O)c1cc(C#N)c(SCC(=O)C(C)(C)C)nc1C -10.4%
O=C(NCC(c1cccnc1)N1CCc2ccccc21)c1cccc(C(F)(F)F)c1 (stereo not given) -1.15%
Cc1ccc2c(c1)c1c(c(=O)n(-c3ccccc3)c(=O)n1CC(=O)c1ccc(Cl)cc1)n2C 2.43%
COc1ccccc1CC(=O)Nc1ccc([N+](=O)[O-])cc1OC -15.6%
Cc1ccc(C(=O)N2c3ncnn3C3(CCCCC3)[C@@H]3CCCC[C@@H]32)cc1 -7.73%
Cc1ccccc1CN1CCC(CNC(=O)c2cc3ccc4cccnc4c3[nH]2)CC1 3.15%
Cc1ccc2c(c1)N(CC(=O)NCCCN1CCCCC1)C(=O)c1cccnc1O2 5.5%
c1ccc(Nc2n[nH]nc2-c2ccccc2)cc1 -6.37%
Cc1ccccc1CNC(=O)CCCn1nc(C)c2sc3ccccc3c2c1=O 11.6%
COc1ccc(CNC(=O)COCc2cc(-c3cccs3)on2)cc1OC 3.85%
COc1cc(/C=N\NC(=O)c2nonc2N)c(OC)cc1Br -11.8%
Cc1ccc(S(=O)(=O)n2nc(C)c(S(=O)(=O)N3CCCCCC3)c2C)cc1 5.02%
CN(C)c1ccc(-n2cccc2/C=C2/SC(=Nc3ccc(F)cc3)NC2=O)cc1 -15.4%
CC1(OC(=O)CCc2ccccc2)C(=O)C=C2C=C(c3ccc(C#N)cc3)N(CCc3ccccn3)C=C2C1=O (stereo not given) 5.29% [at 11.5 µM]
CCCCC1=CC2=CC(=O)C(C)(OC(=O)CC)C(=O)C2=CN1CCCOC(C)C (stereo not given) 0.166% [at 11.5 µM]
O=c1cc(N2CCN(Cc3ccccc3)CC2)c(-c2ccccc2)n[nH]1 -8.74%
CC(=O)c1ccc(NC(=O)CCc2nc(-c3ccc(C)cc3)no2)cc1 -9.45%
Cc1ccc(Nc2ccc(C(N)=O)cc2[N+](=O)[O-])cc1 -3.36%
CCOc1ccc(NC(=O)CCC(=O)N2CC(C)Oc3ccc(C)cc32)cc1 (stereo not given) -0.975%
COC(OC)c1ccnc(SCc2ccccc2Cl)n1 -5.31%
O=C(NCCc1c[nH]c2ccccc12)C(=O)NCC1CCCO1 (stereo not given) -2.97%
O=C1OC(NC(=O)c2ccccc2)C(N2CCOCC2)=C1Cl (stereo not given) -9.42%
CCC1=NN2C(=N)/C(=C/c3cc(C)n(-c4ccccc4)c3C)C(=O)N=C2S1 -8.51%
CC(=O)Nc1cccc(/C(C)=N/NC(=O)c2ccccc2Cl)c1 -7.39%
Cc1ccnc(Nc2nc3ccccc3s2)n1 -16%
COc1ccccc1N1CCN(S(=O)(=O)CCNC(=O)COc2ccc(F)cc2)CC1 -9.39%
COc1ccc(CCNC(=O)Cn2c(=O)cc(C(F)(F)F)c3c(C)nn(C)c32)c(OC)c1 -7.4%
COC(=O)c1ccc(C(=O)OC)c(NC(=S)N2CCCCC2)c1 -4.54%
COc1cccc(NC(=O)N(Cc2cn(C)c3ccccc23)C2CCCCCC2)c1 -18.6%
CCN(CC)C(=O)C(=O)Nc1cccc(Br)c1 -2.21%
CN(C(=O)CSc1nc2ccccc2n1Cc1ccccc1C#N)c1ccccc1 -9.62%
Cc1ccccc1CCNC(=O)C1CCN(c2nc3ccccc3nc2C(F)(F)F)CC1 -0.629%
CCOc1cccc(NC(=O)c2ccc(F)c(S(=O)(=O)N(CC)c3cccc(C)c3)c2)c1 5.24%
O=c1[nH]n(-c2ccc([N+](=O)[O-])cc2)c(=O)c2ccccc12 -17.7%
O=C1CSC2(C(=O)N(Cc3ccccc3)c3ccccc32)N1c1cccc(F)c1 (stereo not given) 2.49%
COc1ccccc1CNC(=O)c1ccccc1NC(=O)c1nsc2ccccc12 3.65%
Cc1ccc(-c2nc(C)sc2CC(=O)O)cc1 4.18%
CCc1ccc(S(=O)(=O)c2nnn3c2nc(N2CCN(CC)CC2)c2sccc23)cc1 -2.76%
COc1cc2c(cc1OC)C(COc1ccc(F)cc1)N(C(=O)c1ccccc1F)CC2 (stereo not given) -8.13%
O=S(=O)(c1ccc(Br)cc1)c1nnn2c1nc(N1CCOCC1)c1sccc12 -10.4%
O=C(NCC(c1ccc(Cl)cc1)N1CCOCC1)c1ccccc1F (stereo not given) -2.31%
COc1ccc(C=Nc2cccc3ncccc23)cc1 -11.3%
O=C(N/N=C/c1ccc2c(c1)OCO2)c1ccc(Cn2cc([N+](=O)[O-])cn2)o1 -0.161%
COC(=O)c1cc(S(=O)(=O)N2CCN(c3cc(Cl)ccc3C)CC2)c[nH]1 7.65%
O=C(CSc1nnc(Nc2ccccc2)s1)Nc1cccnc1Cl -18.4%
Cc1ccc(/C=C/C(=O)Nc2cc(S(=O)(=O)N3CCCCCC3)ccc2OCC(F)(F)F)o1 9.07%
Cc1ccccc1CNC(=O)C1CCCN(S(=O)(=O)N(C)c2ccc(F)cc2)C1 (stereo not given) -7.18%
CC(C)OC(=O)c1c(NC(=O)c2ccco2)sc2c1CCCC2 -13%
CCc1ccc(Sc2cc(C(=O)NCCCOC(C)C)c3ccccc3n2)cc1 -15.9%
CSc1nc(=O)c2c(n1C)NC(=O)CC2c1ccccc1OC(C)C (stereo not given) 5.27%
Cc1ccc(OCC(=O)OCc2cc(=O)n3nc(C4CC4)sc3n2)cc1C -2.32%
CCCS(=O)(=O)N1CCC(n2c(C(F)(F)F)nc3cccnc32)CC1 -15.8%
Cc1nc2cc(NC(=O)CSc3nc4c(C)cccc4cc3C#N)ccc2s1 -13.9%
Cc1ccc2nc(COc3cccc(NC(=O)Nc4ccc(C)c(Cl)c4)c3)cc(=O)n2c1 -13.6%
COc1ccc(NC(=O)CCCN2C(=O)CCn3nc(-c4cn(C)c5ccccc45)cc32)cc1OC -16.8%
CCOC(=O)N1CCN(CC(=O)Nc2cc(C)nn2-c2nc3ccccc3s2)CC1 -20.1%
CN(Cc1ccco1)S(=O)(=O)c1nnc(NC(=O)c2ccccc2)s1 -2.1%
CCOc1ccc(/C=N/NC(=O)C(C)Sc2ccccn2)cc1OCC (stereo not given) -11%
CCc1ccc(CNC(=O)c2ccc(CS(=O)c3ccc(Br)cc3)o2)cc1 (stereo not given) -5.94%
CCOc1ccc(NC(=O)C2CCN(S(=O)(=O)c3cc(-c4noc(C)n4)ccc3C)CC2)cc1 -3.68%
COc1ccc(-c2noc(-c3ccc(N4CCN(c5ccccc5)CC4)c([N+](=O)[O-])c3)n2)cc1OC -14.1%
COc1ccccc1CNC(=O)C(=O)NCC(c1cccs1)S(=O)(=O)c1cccs1 (stereo not given) -3.27%
CC(C)c1ccc(C2C(C#N)=C(N)Oc3c2oc(CO)cc3=O)cc1 (stereo not given) -9.29%
Cn1ccc2cc(S(=O)(=O)N3CCCC(C(=O)NCc4ccccc4F)C3)ccc21 (stereo not given) 4.83%
COc1ccccc1CNS(=O)(=O)c1cc(Br)cc2c1N(C(C)=O)C(C)C2 (stereo not given) -3.82%
COc1ccc2c(Sc3ccc(C)cc3)c(C(=O)NC(C)c3ccccc3)[nH]c2c1 (stereo not given) 2.48%
CC(C)CC(=O)NCC(c1ccc2c(c1)OCO2)N1CCN(c2ccc(F)cc2)CC1 (stereo not given) -1.35%
Cc1ccc(Cn2cc(CCC(=O)NCc3ccc(OC(C)C)cc3)c3ccccc32)cc1 -3.01%
COc1ccccc1N1CCN(C(=O)C2CCN(S(=O)(=O)c3c(C)noc3/C=C/c3ccc(C)cc3)CC2)CC1 -5.26%
Cc1ccc(OC(=O)CSc2nnc(-c3cccs3)o2)cc1 4.84%
CCCCn1c(=O)c2oc3ccccc3c2n(CC(=O)Nc2ccccc2OC)c1=O 0.737%
CC1Cc2cc(S(=O)(=O)CCC(=O)NCc3ccc(Cl)cc3)ccc2N1C(=O)C1CC1 (stereo not given) 6.6%
Cc1ccc2nc(/C(C#N)=C/c3ccc(-c4ccc(C(=O)OC(C)C)cc4)o3)[nH]c2c1 -4.05%
Cc1ccc(CN2CCC(CNC(=O)c3cnn(-c4ccccc4Cl)c3C3CCN(C(=O)OC(C)(C)C)CC3)CC2)cc1 -12.4%
COCC(C)NS(=O)(=O)c1ccc(N2CCCCS2(=O)=O)cc1 (stereo not given) 6.23%
COc1ccc(SCc2cc(=O)c3ccc(C)c(C)c3[nH]2)cc1 -4.47%

Potency, active:
COc1cc(/C=N/Nc2nc3ccccc3s2)ccc1O 5.62 µM
COc1ccc(-c2csc(Nc3ccc(O)cc3)n2)cc1 7.94 µM
COc1cccc(C(=O)Nc2ccc(N3CCCC3)cc2)c1 14.1 µM
CC1(OC(=O)CCc2ccccc2)C(=O)C=C2C=C(c3ccc(C#N)cc3)N(CCc3ccccn3)C=C2C1=O (stereo not given) 28.2 µM
Cc1coc2c(O)cc3c(c12)OC1(N2CCCCC2)C(=O)NCCCC31 (stereo not given) 15.8 µM
Brc1ccc(-c2csc(N/N=C/c3ccc4c(c3)OCO4)n2)cc1 4.47 µM
COc1ccc2c(c1OC)C(=O)OC2Nc1nc(-c2ccccc2)cs1 (stereo not given) 17.8 µM
CC(C)c1ccc(C2CC(=O)N3CN(C4CCCCC4)CSC3=C2C#N)cc1 (stereo not given) 22.4 µM
CNc1ccc(SC#N)cc1 12.6 µM
OCCC#Cc1ccc(CN2CCN(Cc3ccsc3)C(CCO)C2)cc1 (stereo not given) 11.2 µM
C/C(=C\c1ccccc1)C1NC(=O)c2c(sc3c2CCCC3)N1 (stereo not given) 3.55 µM
CCS(=O)(=O)c1cc([N+](=O)[O-])c(Sc2ccccc2N)s1 10 µM
Cc1ccc(-c2ccc(/C=C(\C#N)C(N)=S)o2)c([N+](=O)[O-])c1 3.98 µM
CCCCCCC(=O)Nc1nc(C)c(-c2csc(Nc3cccc(OC)c3)n2)s1 7.94 µM
COc1ccc(C2=NN(c3nc4ccccc4s3)C(=O)C2)cc1 10 µM
COC/C=C/C1=CC2=CC(=O)C(C)(OC(=O)CCC(=O)OC)C(=O)C2=CO1 (stereo not given) 15.8 µM
Cc1cc(/C=N/Nc2ccc([N+](=O)[O-])cn2)c(C)n1-c1cccc(C(=O)O)c1 2.82 µM
O=C1CSC(=S)N1/N=C/c1ccc(O)c([N+](=O)[O-])c1 6.31 µM
COCCNC(=O)Nc1ccc2nc(-c3ccco3)c(-c3ccco3)nc2c1 3.98 µM
CN=C1C=C/C(=N/N=c2\ccn(O)cc2C)C=C1C 6.31 µM
CCN(CC)C(=O)CSC(Nc1cccc(F)c1)=C(C#N)C#N 28.2 µM
CCOc1ccc(NC(=O)c2c(NC(=O)Cc3ccccc3)sc3c2CCCCC3)cc1 22.4 µM
